# aSyn 5UTR act: Activators via SNCA 5'UTR binding, MLPCN. activity score, % (tested at 7.5 µM), hits read low. hit rate 7.1% among 300,000. AID 1814. alpha-synuclein 5'UTR reporter, activators screen; in the data active = activity score below about -60%
# An asterisk follows results filed as active. A selection follows.
SMILES,aSyn 5UTR act
COc1ccc(/C=C/C(=O)c2ccc(NC3=NCCCS3)cc2)cc1OC,-99*
Cc1ccc(-c2cc(C(=O)NCCCN3CCCC3)c3ccccc3n2)cc1C,-63*
O=C(Nc1ccc2c(c1)OCO2)c1ccc(CN2CCOCC2)cc1,-104*
CCOC(=O)N1N=C(c2ccccc2)CC1(O)C(F)(F)F (stereo not drawn),-75*
O=c1c2c(nc3cc(-c4ccc(Br)cc4)[nH]n13)CCCC2,-95*
O=C(N/N=C/c1c[nH]c2ccccc12)c1ccc2c(c1)OCCO2,-140*
CSc1nsc(SCC(=O)Nc2nc3ccccc3s2)n1,-71*
O=C(c1ccc([N+](=O)[O-])o1)N1CCc2ccccc2C1,-103*
COC(=O)C1C(=O)C=C(Nc2ccc(F)cc2F)CC1c1ccccc1 (stereo not drawn),-114*
COc1ccc(OC)c(-c2cc(C(=O)Nc3c(C)nn(Cc4ccc(Cl)cc4)c3C)no2)c1,58
COc1ccc(C2CC2/C(=N/O)c2ccccn2)cc1 (stereo not drawn),-86*
CSc1nc(-c2ccc(N(C)C)cc2)c(C#N)c(=O)n1C,-72*
CCOC(=O)c1ccc(NC(=O)/C=C/c2cccs2)cc1,-251*
O=C(Nc1nnc(-c2ccco2)s1)C1CC1,-76*
O=C(Nc1ccc2c(c1)OCO2)c1c(Cl)nc2sccn12,-205*
CCN1CCN(Cc2ccc(NC(=O)Nc3ccc(OC)cc3)cc2)CC1,-74*
c1ccc(-c2csc(Nc3ncccn3)n2)cc1,-66*
Cc1cccc(-c2cc3nc(-c4ccccc4)cc(=O)n3[nH]2)c1,-103*
Cc1nn(-c2ccc3ccccc3c2)c(=O)c2ccccc12,-183*
CCN1/C(=C/C(C)=C/c2sc3ccccc3[n+]2CC)Sc2ccccc21,100
COc1cccc(NC(=S)NC(=O)/C=C/c2ccco2)c1,-114*
Cc1ccc2cc(CCNC(=O)c3ccco3)c(=O)[nH]c2c1,-143*
Cc1nc(NCc2ccco2)c2c(C)c(C)sc2n1,-177*
O=C1CC(c2ccc3c(c2)OCCO3)Oc2ccccc21 (stereo not drawn),-209*
COc1ccc(NC(=O)c2ccc3nc(C)sc3c2)cc1,-124*
SMILES,aSyn 5UTR act
CC(C(Sc1ccccc1N)c1ccccc1)[N+](=O)[O-] (stereo not drawn),-83*
C/C(CC(=O)Nc1ccc(Cl)cc1C(F)(F)F)=N\NC(=O)c1cccs1,-106*
CC1Sc2ccc(C(=O)OCc3ccccc3Cl)cc2NC1=O (stereo not drawn),-147*
N/C(=N\OC(=O)COc1ccccc1)c1cccnc1,-113*
CC(C)(C)c1ccc(/C=C/C(=O)N2CCOCC2)cc1,-147*
Cc1cccc(-c2nc(=S)c3c(o2)CCCC3)c1,-133*
O=C1N=C(N2CCOCC2)S/C1=C/c1cc2c(cc1[N+](=O)[O-])OCO2,-67*
C/C(=N\NC(=O)c1ccc(Cn2cc(Br)cn2)o1)c1ccc(NC(=O)c2ccoc2C)cc1,-77*
COc1ccc(NC(=O)c2cc(C)no2)cc1,-65*
C(=N\N1CCN(c2ccccc2)CC1)/c1ccccc1,-123*
Cc1cc(C(=O)OCc2nc3ccccc3s2)c(C)o1,-126*
Cc1nc(-c2noc(-c3ccc(Cl)cc3)n2)c(C(F)(F)F)o1,-103*
COC(=O)C(C)N1C(=O)S/C(=C/c2cc(C)n(-c3ccccn3)c2C)C1=O (stereo not drawn),-83*
CCOc1ccc(C2=Nc3ccc(Br)cc3C(c3ccc(N4CCOCC4)cc3)=NN2)cc1,-66*
Clc1cc2nc3ccccn3c2cc1Cl,-115*
O=C(NC(=S)Nc1ccccn1)c1ccco1,-173*
O=C(COc1ccccc1)Nc1cccc(-c2nc3ccccc3[nH]2)c1,-63*
O=C(Nc1ccc2c(c1)OCCO2)N1CCN(Cc2ccccc2)CC1,-66*
Cc1ccc(NC(=O)c2cc(C)n(-c3cccc(C)c3)c2C)cc1,-62*
Cc1ccc(N/N=C(\C#N)C(=N)N2CCCCCC2)cc1,-113*
COc1ccc(Cc2nc3ccc(C(=O)NC(C)C)cc3o2)cc1,-107*
NC1=NC2=C(CCCC2)C2(CCCCC2)S1,77
CCCOc1ccc(/C=N/Nc2cccc([N+](=O)[O-])c2)c(O)c1,-164*
CCCCS/C(N)=N/N=C/c1cc(C)ccc1O,-76*
COc1ccccc1NC(=O)c1ccc2[nH]c(C)c(C)c2c1,-145*
SMILES,aSyn 5UTR act
Cc1csc(=O)n1CC(=O)OCc1cccc2ccccc12,-90*
CSc1ccccc1NC(=O)c1cc(-c2cccs2)on1,-235*
COCCNC(=S)NC(=O)c1ccc(C(C)(C)C)cc1,-91*
O=C(CC(=O)c1cc(Cl)ccc1O)c1ccccc1,-99*
Cc1ccc(C(=O)Nc2ncc(Cc3ccc(SC(F)F)cc3)s2)cc1,-163*
O=C(Nc1ccc2nc(-c3ccccc3)[nH]c2c1)c1cccs1,-103*
COc1ccc2nc(-c3ccc(Cl)cc3)cc(C(=O)O)c2c1,-72*
Cc1cc(C(=O)CN2C(=O)c3ccccc3S2(=O)=O)c(C)n1-c1ccccc1,120
c1ccc2c(Nc3ccc4c(c3)OCCO4)c3c(nc2c1)CCCC3,-82*
COc1ccc(-c2nnc(-c3ccc(F)cc3)o2)cc1,-152*
COc1ccc(-c2noc(-c3ccc(Cl)cc3)n2)cc1,-131*
O=C(Cn1cc(C(F)(F)F)cc(Cl)c1=O)NCc1ccc(F)cc1,-81*
COC(=O)c1ccc(NC(=O)C2CC3CCC2C3)cc1 (stereo not drawn),-194*
CC1Cc2nc(SCC(=O)Nc3ccc4c(c3)OCO4)n(Cc3ccccc3)c(=O)c2S1 (stereo not drawn),-95*
Oc1ccc(/C=N\Nc2nncc(-c3ccccc3)n2)cc1,-174*
Cc1nc2sc(-c3ccccc3)cc2c(=O)n1N,75
Cc1ccc(-c2csc(NC(=O)CSc3nc(C)cs3)n2)cc1,-160*
O=C(Nc1ccc2oc(-c3cccnc3)nc2c1)c1ccc([N+](=O)[O-])o1,-97*
COc1cc(/C=N/Nc2nc3ccccc3s2)cc([N+](=O)[O-])c1O,-100*
CC1(C)COC(/C=C/c2ccc([N+](=O)[O-])cc2)=N1,-93*
Cc1c(OCC(F)(F)F)ccnc1CSc1nc2ccccc2[nH]1,-142*
COc1cccc(NC(=O)C2COc3ccccc3O2)c1 (stereo not drawn),-201*
Cc1nn(-c2ccccc2)c(C)c1C(=O)NCCc1ccccc1,-82*
Cc1cc(C)nc(Nc2n[nH]c(-c3ccccc3Br)n2)n1,-115*
CCN(CC)C(=O)CSc1nc(N)c2c3c(sc2n1)CC(C)CC3 (stereo not drawn),-85*
SMILES,aSyn 5UTR act
O=[N+]([O-])c1ccc(N/N=C/c2ccccc2O)cc1,-165*
O=C(NCCc1ccc(F)cc1)c1ccc2c(=O)n3c(nc2c1)CCC3,-71*
Cc1ccc(NC(=O)Nc2ccc(F)c(Cl)c2)cc1,-165*
O=C1c2ccccc2-c2c1nc1c([n+]2[O-])CCCC1,-97*
CCCCC1CCC(c2nc(-c3cccnc3)no2)CC1 (stereo not drawn),-92*
CC(C)(C)n1ncc2c(=O)n(CC(=O)NCc3ccc(F)cc3)cnc21,-90*
CC(=O)c1cnc(Nc2ccc(C)cc2)s1,-122*
Cc1ccc2c(c1)=C(c1sc(N(C)c3ccc(O)cc3)nc1O)C(=O)N=2,-68*
CCN(CC)c1ccc(C2Nc3cccc4cccc(c34)N2)cc1,-171*
Cc1cc(C)c2nc(NNC(=O)c3ccc(S(=O)(=O)N4CCCC(C)C4)cc3)sc2c1 (stereo not drawn),73
CS/C(N)=N/N=C/c1c(O)ccc2ccccc12,-175*
COc1ccc(NC(=O)Nc2ccccc2F)cc1Cl,-184*
CC(=O)Oc1cccc(C(=O)Nc2ccc(NC(=O)c3cccs3)cc2)c1,-106*
CCS(=O)(=O)c1ccc(OC)c(N=Nc2ccc(O)c3ncccc23)c1,66

# Screening data as filed in PubChem.
